Records with an inconclusive call do not appear. The source made the active and inactive calls. The calls were made as follows: active = hit-call score of the fitted dose curve at least 0.9, where 1 is the maximum; inconclusive = response in the unintended direction; inactive = score below 0.9.

As a reminder, the AC50 is the concentration at which the activity in the assay is half-maximal.

The nature of the experiment: Tanguay_ZF_120hpf_CIRC_legacy: (Legacy) Oregon State University Tanguay Lab 120 Hour Post-fertilization zebrafish Assay for Circulatory Malformation (AID 2283651). How it is done:
Tanguay_ZF_120hpf_legacy is a whole embryo, multiplexed endpoint assay using zebrafish larvae exposed for 120 hours post fertilization on a 96-well plate.Tanguay_ZF_120hpf_CIRC_legacy is one of one assay component(s) measured or calculated from the Tanguay_ZF_120hpf_legacy assay. It is designed to make measurements of zebrafish development as detected with brightfield microscopy of developing zebrafish embryos.Data from the assay component Tanguay_ZF_120hpf_CIRC_legacy was analyzed into 1 assay endpoints. This assay endpoint, Tanguay_ZF_120hpf_CIRC_legacy, was analyzed in the positive analysis fitting direction relative to DMSO as the negative control and baseline of activity. Using a type of morphology reporter, gain-of-signal activity can be used to understand changes in developmentals as they relate to the whole embryo. To generalize the intended target to other relatable targets, this assay endpoint is annotated to the zebrafish development intended target family, where the subfamily is angiogenesis.
Zebrafish husbandry: Tropical 5D wild-type adult zebrafish were housed in at an approximate density of 1000 per 100 gallon tank at the Sinnhuber Aquatic Research Laboratory, Oregon State University, Corvallis, OR. Each tank was kept at standard laboratory conditions of 28C on a 14-h light/10-h dark photoperiod in fish water consisting of reverse osmosis water supplemented with a commercially available salt (Instant Ocean). Spawning funnels were placed into the tanks the night prior, and embryos were collected and staged. To increase bioavailability, the chorion was enzymatically removed using pronase (63.6mg/ml, >/= 3.5U/mg, Sigma-Aldrich: P5147) at 4 hours post fertilization (hpf) using a custom automated dechorionator.Chemical exposures: Six hpf dechorionated embryos were placed 1 embryo per well in a 96-well plate prefilled with 90 ul of EM using automated embryo placement systems (AEPS). Ten microliters of each row of dilution plate 2 was added to 2 exposure plates. The final DMSO concentration used was 0.64% (vol/vol). Thirty-two embryos were also exposed to 5uM trimethyltin chloride (positive control). Plates were sealed to prevent evaporation and foil covered to reduce light exposure and kept in a 28C incubator. Embryos were statically exposed until 120 hpf. At 24 hpf, embryos were assessed for photomotor response using a custom photomotor response analysis tool (PRAT) and for developmental toxicity endpoints (MO24: mortality at 24 hpf, DP: developmental progression, SM: spontaneous movement, and NC: notochord distortion). At 120 hpf, locomotor activity was measured using Viewpoint Zebralab and assessed for 18 endpoints. Zebrafish acquisition and analysis program (ZAAP), a custom program designed to inventory, acquire, and manage zebrafish data, was used to collect developmental endpoints as either present or absent (i.e., binary responses were recorded). If mortality occurred for an embryo (at either 24 or 120 hpf), the non-mortality endpoints were not measured.
Regarding `CC(C)(O)c1cnn2c(-c3ccc(F)c(-c4c(F)cccc4C#N)c3)cnc2n1`, the outcome was inactive.

Turning to `c1ccc2c(c1)-c1cccc3cccc-2c13`, the call was inactive.

With `CC(C)(C)OOC(=O)c1ccccc1`, the result was inactive.

In the case of `CCCSC(=O)N(CCC)CCC`, the compound was called inactive.

In the case of `Nc1ccc(Oc2ccc(N)cc2)cc1`, the outcome was inactive.

`ClC1=C(Cl)[C@]2(Cl)[C@H]3[C@H]([C@@H]4C=C[C@H]3C4)[C@@]1(Cl)C2(Cl)Cl`: the compound was called inactive.

As to `CC(O)CCO` (stereo not given), the outcome was inactive.

Regarding `Cc1cccc(N)c1N`, the compound was called inactive.

Turning to `Clc1ccc(C(c2ccc(Cl)cc2)C(Cl)Cl)cc1`, the compound was classed as inactive.

In the case of `Cc1ccc(N)c(N)c1`, the call was inactive.

Take `Nc1ccc(Cl)cc1N`: the compound was classed as inactive.

`Clc1ccc(C(c2ccc(Cl)cc2)C(Cl)(Cl)Cl)cc1`: the result was inactive.

Regarding `[Cl-].[Cl-].[Hg+2]`, the AC50 was 3.58 µM (active).

For the compound `OCCCl`, the compound was classed as inactive.

As to `[O-][Cl+]O`, the result was inactive.

`Clc1ccccc1Cl`: the outcome was inactive.

As for `Oc1ccccc1Cl`, the call was inactive.

With `CC(C)(C)OOC(C)(C)CCC(C)(C)OOC(C)(C)C`, the call was inactive.

As for `Cc1ccc(N=C=O)cc1N=C=O`, the result was inactive.

In the case of `CCC(C)c1ccc(O)cc1` (stereo not given), the call was inactive.

On to `N#CC(Br)Br`, for which the compound was called inactive.

On to `CN(C)C(=O)Nc1ccc(Cl)cc1`, for which the outcome was inactive.

As to `Nc1ccc(N=Nc2ccccc2)cc1`, the compound was called inactive.

Consider `c1ccc2c(c1)oc1ccccc12`, for which the outcome was inactive.

In the case of `CCC[CH2][Sn]([Cl])([CH2]CCC)[CH2]CCC`, the call was inactive.

Regarding `O=C(Nc1ccccc1)c1ccccc1I`, the AC50 was 76.6 µM (active).

Consider `Nc1cc(Cl)cc(C(=O)O)c1Cl`, for which the compound was called inactive.

On to `O=Cc1ccco1`, for which the call was inactive.

With `ClCCOCCCl`, the result was inactive.

As for `COC(=O)c1ccccc1N`, the outcome was inactive.

For `Cc1ccc(N)cc1`, the result was inactive.

With `CC(C)N(Cc1ccccc1)C(=O)C(C)(C)C`, the outcome was inactive.

On to `C[C@]12C=CC3=C4CCC(=O)C=C4CC[C@H]3[C@@H]1CC[C@@H]2O`, for which the compound was classed as inactive.

For `COC(=O)Nc1nc2ccccc2[nH]1`, the compound was called inactive.

Consider `Oc1ccc2ccc3cccc4ccc1c2c34`, for which the compound was classed as inactive.

As to `CCOc1cccc(C2(N3CCN(c4ccccc4)CC3)CCC(C)CC2)c1` (stereo not given), the compound was called inactive.

As for `CCCCC(CC)COC(=O)c1ccc(C(=O)OCC(CC)CCCC)c(C(=O)OCC(CC)CCCC)c1` (stereo not given), the result was inactive.

For the compound `c1ccc(C2CO2)cc1` (stereo not given), the call was inactive.

On to `COP(=S)(OC)SCN1C(=O)c2ccccc2C1=O`, for which the compound was called inactive.

For `CCN(CC)CCO`, the outcome was inactive.
